From PubChem BioAssay (NCATS)
Records with an inconclusive call do not appear. Entries that show only a call come without a potency. Active and inactive are the calls of the source. Calls come from the whole dose curve; as a rule, active = well fitted inhibition curve with a large enough effect; inconclusive = small, poorly fitted or top-dose-only effect; inactive = flat fitted curve, though single readings scatter.

These compounds were tested against Aldehyde dehydrogenase, mitochondrial (Homo sapiens) (UniProt P05091) (assay: qHTS for Inhibitors of the Aldehyde Dehydrogenase Family (ALDH2) Primary screen (AID 2061308; note: nearly all actives have a fitted effect of over 55% in size)). Details: ALDH2 enzyme inhibition qHTS, 1536-well; series mostly up to 56 µM.
With O=S(=O)(Nc1ccccc1)c1ccc(NCc2ccc(Br)cc2O)cc1 the Potency was “inactive”.
In the case of Cc1cccc2nc(NC3=NC(c4[nH]ncc4Cl)C4=C(CCCC4=O)N3)oc12 (stereo unspecified), the Potency was “inactive”.
O=C(N[C@@H]1N=C(c2ccccc2F)c2cccc3c2N(CC3)C1=O)c1cc2ccccc2[nH]1 was tested, and the Potency was “inactive”.
C[C@]12CC[C@H](O[C@@H]3O[C@H](CO)[C@@H](O)[C@H](O)[C@H]3O)CC1=CC[C@@H]1C2CC[C@]2(C)[C@@H](C3=CC(=O)OC3)CC[C@]12O (stereo partly specified) was tested, and the Potency was “inactive”.
For CO[C@@H]1[C@H](O)[C@@H](O[C@@H]2C[C@H]3CC[C@@H]4C(CC[C@]5(C)[C@@H](C6=CC(=O)OC6)CC[C@]45O)[C@@]3(C)[C@H](O)C2)O[C@H](C)[C@@H]1O[C@@H]1O[C@H](CO)[C@@H](O)[C@H](O)[C@H]1O (stereo partly specified), the Potency was “inactive”.
C=C(CO)C(=O)O[C@H]1C/C(C)=C/CC/C(CO)=C/[C@H]2OC(=O)C(=C)[C@H]12 was tested, and the Potency was “inactive”.
With CCc1nn2c(=O)cc(N3CCN(C)CC3)nc2s1 the Potency was “inactive”.
With CO[C@H]1[C@H](O)[C@H](O[C@H]2CC[C@]3(C=O)C4CC[C@]5(C)[C@H](C6=CC(=O)OC6)CC[C@]5(O)C4CC[C@@H]3C2)O[C@@H](C)[C@@H]1O (stereo partly specified) the Potency was “inactive”.
With CC(C)=CCC[C@]1(C)C=Cc2c(O)c3c(c(CC=C(C)C)c2O1)O[C@]12C(=C[C@@H]4CC1C(C)(C)O[C@@]2(C/C=C(/C)C(=O)O)C4=O)C3=O the Potency was “inactive”.
For COc1ccc(CCNCc2ccc(OC)c3ccccc23)cc1, the Potency was “inactive”.
In the case of CCc1nn2c(=O)c(C)c(N3CCNCC3)nc2s1, the Potency was “inactive”.
